Measurements: PubChem BioAssay (EPA / NIEHS)
Values joined by “and” are separate entries in the source; they are usually repeats but may differ in a detail not shown here. Equal values may be shown once. Inconclusive results are not listed. Where a structure was tested more than once in an assay, its records may differ in their call. Active and inactive are the calls of the source. How the source made its calls: active means hit-call score of the fitted dose curve at least 0.9, where 1 is the maximum; inconclusive means response in the unintended direction; inactive means score below 0.9. Where a SMILES comes first, the peptide text is derived from it. [ ]: non-standard residue; d: D form. Orn = NCCC[C@H](N)C(=O)O

Assays:
[1] = TOX21_p53_BLA_p2_viability: Viability Assessment in the Tox21 HCT-116 p53 Agonism Beta-lactamase Assay, Phase 2 (AID 2283591);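 further: compound exposure lasted 16 h at 37 °C; actives lower the ATP signal meaning cytotoxicity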
How it was run: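 Cytotoxicity readout: CellTiter-Glo ATP luminescence, 30 min at room temperature, after the beta-lactamase read. Cells were HCT116 exposed 16 h at 37C to compounds pin-transferred at 217-fold dilution from DMSO stocks.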

[2] = target: Cellular tumor antigen p53 (Homo sapiens) (UniProt P04637); test: TOX21_p53_BLA_p2_ratio: Tox21 HCT-116 p53 Agonism Beta-lactamase Assay, Ratio, Phase 2 (AID 2283592)
How it was run: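 Cleaved-to-uncleaved substrate ratio (460 vs 530 nm) measured in HCT116 cells with an inducible beta-lactamase reporter linked to p53 activity. Compounds incubated 16 h at 37C before 2 h room-temperature CCF4-AM loading.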

[3] = TOX21_p53_BLA_p3_viability: Viability Assessment in the Tox21 HCT-116 p53 Agonism Beta-lactamase Assay, Phase 3 (AID 2283593);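 further: cells exposed to compound for 16 h before reading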
How it was run: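 Cellular ATP was quantified by CellTiter-Glo luminescence, read after 30 min at room temperature. Beforehand, HCT116 cells (4000/well) received compound 5 h post-seeding, 217-fold diluted from DMSO, then incubated 16 h at 37C.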

[4] = target: Cellular tumor antigen p53 (Homo sapiens) (UniProt P04637); test: TOX21_p53_BLA_p3_ratio: Tox21 HCT-116 p53 Agonism Beta-lactamase Assay, Ratio, Phase 3 (AID 2283596)
How it was run: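 Cells were seeded at 4000/well, rested 5 h at 37C, then dosed with DMSO compound solutions (217-fold dilution) for 16 h. CCF4-AM substrate was loaded for 2 h at room temperature, and the 460/530 nm emission ratio was fitted for gain of signal versus DMSO.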

[5] = TOX21_p53_BLA_p4_viability: Viability Assessment in the Tox21 HCT-116 p53 Agonism Beta-lactamase Assay, Phase 4 (AID 2283597);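 further: hits lower the luminescence signal meaning cytotoxicity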
How it was run: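 Viability is taken as cellular ATP: after 16 h compound exposure of HCT116 cells and a 2 h room-temperature CCF4-AM substrate step, CellTiter-Glo reagent is added and luminescence is measured 30 min later.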

[6] = target: Cellular tumor antigen p53 (Homo sapiens) (UniProt P04637); test: TOX21_p53_BLA_p5_ratio: Tox21 HCT-116 p53 Agonism Beta-lactamase Assay, Ratio, Phase 5 (AID 2283599)
How it was run: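 Beta-lactamase reporter ratio (blue 460 nm over green 530 nm, 405 nm excitation) after 2 h CCF4-AM loading, in HCT-116 cells exposed 16 h at 37 C to compounds pinned at 217-fold dilution. Increases relative to DMSO baseline scored.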

[7] = TOX21_p53_BLA_p5_viability: Viability Assessment in the Tox21 HCT-116 p53 Agonism Beta-lactamase Assay, Phase 5 (AID 2283600)
How it was run: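 Viability is taken from cellular ATP content, measured by luciferase luminescence in the same wells after the beta-lactamase ratio read. Cells are seeded at 4000 per well and exposed to DMSO-dissolved compounds, diluted 217-fold, for 16 h.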

[8] = target: Cellular tumor antigen p53 (Homo sapiens) (UniProt P04637); test: TOX21_p53_BLA_p4_ratio: Tox21 HCT-116 p53 Agonism Beta-lactamase Assay, Ratio, Phase 4 (AID 2283601)
How it was run: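 Signal is the blue/green (460nm/530nm) ratio of cleaved versus uncleaved CCF4-AM substrate, read after 2 h substrate loading. Cells were HCT116 carrying the p53-responsive beta-lactamase reporter, dosed 16 h at 37C, 5% CO2; CellTiter-Glo measured in parallel.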

Measured: AC50

Cellular tumor antigen p53 (Homo sapiens), sequence (P04637 whole entry, looked up): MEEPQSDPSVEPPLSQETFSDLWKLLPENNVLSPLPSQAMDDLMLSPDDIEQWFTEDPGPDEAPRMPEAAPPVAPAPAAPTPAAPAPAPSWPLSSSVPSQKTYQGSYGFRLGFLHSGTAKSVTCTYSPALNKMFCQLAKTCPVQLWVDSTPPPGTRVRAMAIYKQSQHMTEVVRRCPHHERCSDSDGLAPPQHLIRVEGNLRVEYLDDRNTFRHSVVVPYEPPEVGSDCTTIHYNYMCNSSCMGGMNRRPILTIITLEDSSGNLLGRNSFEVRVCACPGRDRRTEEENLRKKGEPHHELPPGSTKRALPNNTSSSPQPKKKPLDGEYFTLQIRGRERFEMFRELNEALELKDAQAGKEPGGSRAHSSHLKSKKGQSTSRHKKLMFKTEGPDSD

O=C1CCCCO1
inactive: [1] | [2] | [3] | [4] | [5] | [6] | [7]

CC(=O)Oc1ccc(C(c2ccc(OC(C)=O)cc2)c2ccccn2)cc1
active: [2] 11.4 µM and 2.16 µM | [4] 1.55 µM and 3.98 µM | [5] 1.4 µM and 2.68 µM | [6] 1.18 µM | [8] 5.22 µM
inactive: [1] | [3] | [6] | [7] | [8]

C=CCn1c(=O)n(CC=C)c(=O)n(CC=C)c1=O
inactive: [1] | [2] | [3] | [4] | [5] | [6] | [7]

OC[C@H]1O[C@@H](O[C@H]2[C@H](O)[C@@H](O)C(O)O[C@@H]2CO)[C@H](O)[C@@H](O)[C@@H]1O (stereo partly specified)
inactive: [1] | [2] | [3] | [4] | [5] | [6] | [7]

CC(CNC1CCCCC1)OC(=O)c1ccccc1 (stereo unspecified)
inactive: [1] | [2] | [3] | [4] | [5] | [6] | [7]

C=C1/C(=C\C=C2/CCC[C@]3(C)[C@@H]([C@H](C)CCCC(C)(C)O)CC[C@@H]23)C[C@@H](O)C[C@@H]1O
active: [1] 19.8 µM | [2] 37.8 µM | [3] 24.5 µM | [4] 25.4 µM | [5] 13 µM | [6] 27 µM | [7] 21 µM

CCCCCCCCOc1ccc(C(=O)O)cc1
inactive: [1] | [2] | [5] | [6] | [7]
active: [3] 45.7 µM | [4] 79.4 µM

Cc1ccsc1C(=CCCN1CCC[C@@H](C(=O)O)C1)c1sccc1C
inactive: [1] | [2] | [3] | [4] | [5] | [6] | [7]

Cc1cc(CC(C)CC(C)(C)C)n(O)c(=O)c1 (stereo unspecified) (tested in a mixture with another compound)
inactive: [1] | [2] | [4]
active: [3] 43.5 µM | [5] 34.1 µM | [6] 36.1 µM | [7] 41.8 µM | [8] 33 µM

CC(C)c1ccc2oc3nc(N)c(C(=O)O)cc3c(=O)c2c1
inactive: [1] | [2] | [3] | [4] | [5] | [6] | [7]

CC(=O)OC(C)C[N+](C)(C)C (stereo unspecified)
inactive: [1] | [2] | [3] | [4] | [5] | [6] | [7]

O=C1[C@H]2CCCC[C@H]2C(=O)N1CCCCN1CCN(c2nsc3ccccc23)CC1
inactive: [1] | [2] | [3] | [4] | [5] | [6] | [7]

CC(S)C(=O)NCC(=O)O (stereo unspecified)
inactive: [1] | [2] | [3] | [4] | [5] | [6] | [7]

CC(NCCC(c1ccccc1)c1ccccc1)c1ccccc1 (stereo unspecified)
active: [1] 26.6 µM | [2] 33.9 µM | [5] 32.5 µM | [6] 35.8 µM
inactive: [3] | [4] | [7]

COc1ccc2c(c1)OC(C)(C)C(c1ccccc1)C2c1ccc(OCCN2CCCC2)cc1 (stereo unspecified)
active: [3] 35.3 µM | [4] 43.8 µM | [5] 43.5 µM | [6] 36.7 µM | [7] 33.5 µM
inactive: [1] | [2]

CO/N=C(\C(=O)N[C@@H]1C(=O)N2C(C(=O)O)=C(CSC(=O)c3ccco3)CS[C@H]12)c1csc(N)n1
inactive: [1] | [2] | [3] | [4] | [5] | [6] | [7]

Clc1ccc(Cn2c(CN3CCCC3)nc3ccccc32)cc1
inactive: [1] | [2] | [3] | [4] | [5] | [6] | [7]

CCOC(=O)c1cc(-c2ccccc2)nc2ccc(C)cc12
inactive: [1] | [2] | [3] | [4] | [5] | [6] | [7]

CC(CO)(CO)C(=O)O
inactive: [1] | [2] | [3] | [4] | [5] | [6] | [7]

N/C(=N\N=Cc1ccc(Cl)cc1)NN=Cc1ccc(Cl)cc1
inactive: [1] | [2] | [5] | [6] | [7]
active: [3] 42.7 µM | [4] 37.6 µM

Cc1nc(NS(=O)(=O)c2ccc(N)cc2)nc(C)c1Br
inactive: [1] | [2] | [3] | [4] | [5] | [6] | [7]

CC(C)(C)c1cc(CO)cc(C(C)(C)C)c1O
inactive: [1] | [2] | [3] | [4] | [5] | [6] | [7]

O[C@@H]([C@H](O)[C@H](O)CBr)[C@H](O)CBr
inactive: [1] | [2] | [3] | [4] | [5] | [6] | [7]

CC=C(C)C#N
inactive: [1] | [2] | [3] | [4] | [5] | [6] | [7]

CC(C)[C@H](N)C(=O)OCC(CO)OCn1cnc2c(=O)[nH]c(N)nc21 (stereo partly specified)
inactive: [1] | [2] | [3] | [4] | [5] | [6] | [7]

CC(C)=CCC/C(C)=C/CC/C(C)=C/CC/C(C)=C/CC1=C(C)C(=O)c2ccccc2C1=O
inactive: [1] | [2] | [3] | [4] | [5] | [6] | [7]

Nc1ccc(F)cc1F
inactive: [1] | [2] | [3] | [4] | [5] | [6] | [7]

CCCCCCCCCCCC(=O)N(CCO)CCO
inactive: [1] | [2] | [3] | [4] | [5] | [6] | [7]

CCCCOCCOCCOCCCC
inactive: [1] | [2] | [3] | [4] | [5] | [6] | [7]

N#CC(c1ccc(Cl)cc1)c1c(Cl)cc(-n2ncc(=O)[nH]c2=O)cc1Cl (stereo unspecified)
inactive: [1] | [7]
active: [2] 19.6 µM | [3] 32.2 µM | [4] 20.3 µM | [5] 31.4 µM | [6] 22.1 µM

CCC(=O)c1ccc(O)cc1
inactive: [1] | [2] | [3] | [4] | [5] | [6] | [7]

Nc1cc(S(=O)(=O)O)ccc1O
inactive: [1] | [2] | [3] | [4] | [5] | [6]

O=c1cc(CO)occ1O
inactive: [1] | [2] | [3] | [4] | [5] | [6] | [7]

C[N+]1([O-])CCOCC1
inactive: [1] | [2] | [3] | [4] | [5] | [6] | [7]

CC(C)C(=O)OCC(=O)[C@@]12O[C@H](C3CCCCC3)O[C@@H]1C[C@H]1[C@@H]3CCC4=CC(=O)C=C[C@]4(C)[C@H]3[C@@H](O)C[C@@]12C
inactive: [1] | [2] | [3] | [4] | [5] | [6] | [7]

CCCCCCCCCCCCCCCCCC(=O)OC[C@@H](O)[C@H]1OC[C@H](O)[C@H]1O
inactive: [1] | [2] | [3] | [4] | [5] | [6] | [7] | [8]

O=C(Nc1ccc(Cl)cc1)Nc1ccc(Cl)c(C(F)(F)F)c1
inactive: [3]
active: [1] 32.8 µM | [2] 5.23 µM | [4] 11.2 µM | [5] 33.1 µM | [6] 19.5 µM | [7] 39.6 µM | [8] 6.95 µM

O=c1c(-c2ccccc2)c1-c1ccccc1
active: [2] 23.8 µM | [4] 22.2 µM
inactive: [1] | [3] | [5] | [6] | [7] | [8]

CCc1c2c(nc3ccc(OC(=O)N4CCC(N5CCCCC5)CC4)cc13)-c1cc3c(c(=O)n1C2)COC(=O)[C@]3(O)CC
inactive: [1] | [3] | [5] | [7]
active: [2] 5.56 µM | [4] 5.37 µM | [6] 7.41 µM | [8] 11.3 µM

CC(C)C[C@@H]1NC(=O)[C@H](CCCN)NC(=O)[C@H](C(C)C)NC(=O)[C@@H]2CCCN2C(=O)[C@@H](Cc2ccccc2)NC(=O)[C@H](CC(C)C)NC(=O)[C@H](CCCN)NC(=O)[C@H](C(C)C)NC(=O)[C@@H]2CCCN2C(=O)[C@@H](Cc2ccccc2)NC1=O (cyclo(V[Orn]L[dF]PV[Orn]L[dF]P))
inactive: [2] | [4] | [6]
active: [1] 8.09 µM | [3] 5.88 µM | [5] 5.84 µM | [7] 4.51 µM | [8] 2.35 µM

O=C(CS)Nc1ccccc1
inactive: [1] | [2] | [3] | [4] | [5] | [6] | [7] | [8]

Cc1cc(CC(=O)O)n(C)c1C(=O)c1ccc(Cl)cc1
inactive: [1] | [2] | [3] | [4] | [5] | [6] | [7] | [8]

CCCCCCCCCCCCCCCCOCCOCCOCCOCCOCCOCCOCCOCCOCCOCCOCCOCCOCCOCCOCCOCCOCCOCCOCCOCCO
active: [1] 30.1 µM | [2] 29.5 µM | [3] 6.03 µM | [4] 11.7 µM | [5] 34.5 µM | [6] 41.4 µM | [7] 33.3 µM | [8] 43.5 µM

NC(=O)Nc1ccc(Cl)c(Cl)c1
inactive: [1] | [2] | [3] | [4] | [5] | [6] | [7] | [8]

CCN(CC)CCOc1ccc(Cc2ccccc2)cc1
inactive: [2] | [3] | [4] | [6] | [7] | [8]
active: [1] 42.2 µM | [5] 33.8 µM

CCOC(=O)C=CC(=O)O
inactive: [1] | [2] | [3] | [4] | [5] | [6] | [7] | [8]
